# Inconclusive results are not listed. Where a call stands in place of a potency, no number is given. The source made the active and inactive calls. Unless noted, calls come from the whole dose curve; as a rule, active = well fitted curve in the direction sought with a large enough effect; inconclusive = small, poorly fitted or top-dose-only effect, or another doubt; inactive = no such curve, though single readings can be large; an effect the other way counts as inactive or inconclusive.
# Columns and labels:
# [1] = AP1 Signaling Pathway (AID 357; active = well fitted curve in either direction with a large enough effect, not every such curve was filed as active;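 note: ME-180 reporter cells stimulated with EGF at its EC50 level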); conditions: ME-180 AP-1-bla reporter, EGF-induced, beta-lactamase ratio, 5 h; at 38 µM (top of the series)
# Method in brief: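 Titration-series screen for positive or negative modulators of EC50 EGF-induced signaling in ME-180 cells carrying an AP-1-driven beta-lactamase reporter. After 5 hours at 37 degrees Celsius, CCF4 460nm/530nm emission ratio gave %Activity; AC50 values derived.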
# [2] = target: Cytochrome P450 1A2 (Homo sapiens) (UniProt P05177); experiment: p450-cyp1a2 (AID 410; calls by dose curve); conditions: recombinant CYP1A2, luciferin-ME demethylation, luminescence; series mostly up to 57 µM
# Sequence of Cytochrome P450 1A2 (Homo sapiens) (P05177 whole entry, looked up): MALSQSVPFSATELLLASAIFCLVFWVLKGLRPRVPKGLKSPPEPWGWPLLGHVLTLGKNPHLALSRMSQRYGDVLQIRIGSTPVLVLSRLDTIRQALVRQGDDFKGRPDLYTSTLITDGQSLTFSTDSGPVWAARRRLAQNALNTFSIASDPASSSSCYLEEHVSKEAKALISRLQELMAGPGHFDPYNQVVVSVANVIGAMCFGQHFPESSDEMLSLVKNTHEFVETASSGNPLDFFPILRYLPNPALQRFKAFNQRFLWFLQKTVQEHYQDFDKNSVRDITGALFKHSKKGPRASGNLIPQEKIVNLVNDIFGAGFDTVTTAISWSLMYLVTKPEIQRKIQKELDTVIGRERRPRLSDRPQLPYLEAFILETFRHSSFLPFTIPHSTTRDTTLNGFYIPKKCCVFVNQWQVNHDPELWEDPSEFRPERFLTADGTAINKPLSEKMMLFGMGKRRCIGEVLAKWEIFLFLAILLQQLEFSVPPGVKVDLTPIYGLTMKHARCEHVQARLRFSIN
# Method in brief: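 Read-out is luminescence from luciferin produced by CYP1A2 demethylation of Luciferin-ME (100uM, at Km). Detection reagent stopped the 60 min NADPH-dependent reaction; signals were normalized to 57 uM furafylline.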
# [3] = NFAT Signaling Pathway (AID 444; active = well fitted curve in either direction with a large enough effect, not every such curve was filed as active;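 note: carbachol stimulus at about its EC50 of 1 µM final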); conditions: Jurkat NFAT-bla M1, carbachol, beta-lactamase ratio, 5 h; at 38 µM (top of the series)
# Method in brief: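 Read-out: CCF4 FRET ratio (460 nm/530 nm) after 1 h RT dye loading, used for %activity and AC50 from titration series. Cells: Jurkat NFAT-β-lactamase/M1 line, treated with compound plus 1 uM carbachol for 5 h, 37 °C.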
# [4] = Stat Signaling Pathway (AID 446; active = well fitted curve in either direction with a large enough effect, not every such curve was filed as active;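 note: ME-180 cervical cancer cells given 40 pM IL-6 alongside compound; SIE-controlled beta-lactamase reporter measured as 460/530 nm FRET emission ratio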); conditions: ME-180 (cervical carcinoma) SIE beta-lactamase reporter, IL-6 stimulated, 5 h; at 38 µM (top of the series)
# Method in brief: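 FRET read-out (405 nm excitation, 460/530 nm emission) of a beta-lactamase reporter under a STAT-inducible element in ME-180 cervical carcinoma cells. Cells with compound receive 40 pM IL-6 for 5 h. Values are normalised to AC90 stimulation and AC90 JAK-inhibitor controls.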
# [5] = target: Glucocorticoid receptor (Homo sapiens) (UniProt P04150); experiment: GR-GFP Redistribution (AID 450;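 active = compounds whose dose series gives a full or clear partial fitted curve of increased nuclear translocation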; note: potency is the fitted concentration of half-maximal effect); conditions: U2OS GR-GFP nuclear translocation, laser cytometry, 2 h
# Sequence of Glucocorticoid receptor (Homo sapiens) (P04150 whole entry, looked up, the tested form may be a part): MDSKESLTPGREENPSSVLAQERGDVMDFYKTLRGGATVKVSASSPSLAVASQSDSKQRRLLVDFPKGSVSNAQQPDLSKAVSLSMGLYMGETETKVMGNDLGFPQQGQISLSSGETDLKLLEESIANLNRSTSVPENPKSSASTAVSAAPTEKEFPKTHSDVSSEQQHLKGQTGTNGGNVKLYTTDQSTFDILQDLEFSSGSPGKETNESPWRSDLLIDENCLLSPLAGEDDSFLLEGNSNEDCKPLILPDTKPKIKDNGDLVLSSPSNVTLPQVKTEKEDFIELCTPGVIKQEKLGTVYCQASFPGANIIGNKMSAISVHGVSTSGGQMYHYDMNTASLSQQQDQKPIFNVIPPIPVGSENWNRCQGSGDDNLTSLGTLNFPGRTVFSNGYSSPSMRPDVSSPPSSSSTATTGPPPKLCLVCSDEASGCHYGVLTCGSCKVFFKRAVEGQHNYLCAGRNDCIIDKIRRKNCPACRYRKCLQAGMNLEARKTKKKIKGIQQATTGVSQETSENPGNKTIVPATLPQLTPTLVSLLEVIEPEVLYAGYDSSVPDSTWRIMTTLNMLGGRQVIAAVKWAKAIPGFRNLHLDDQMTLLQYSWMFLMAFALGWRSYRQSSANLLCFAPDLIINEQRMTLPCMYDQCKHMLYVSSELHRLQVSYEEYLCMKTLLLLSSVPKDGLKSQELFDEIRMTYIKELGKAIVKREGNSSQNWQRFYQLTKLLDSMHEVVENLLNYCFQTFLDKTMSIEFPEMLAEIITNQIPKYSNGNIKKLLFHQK
# [6] = target: Glucocorticoid receptor (Homo sapiens) (UniProt P04150); experiment: GR-EFC Redistribution (AID 451; calls by dose curve; note: potency is the fitted concentration of half-maximal effect); conditions: CHO-K1 GR-EFC translocation, beta-gal luminescence, 2 h
# Method in brief: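 Translocation of GR-ED fusion to nuclear EA restores b-gal, read by luminescence after 1 h room-temperature detection. Engineered CHO-K1 biosensor cells, 1,000/well, exposed 2 h at 37 C to titrations up to 46 uM final.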
# [7] = target: Mitogen-activated protein kinase 10 (Mus musculus) (UniProt Q61831); experiment: JNK3 AlphaScreen Assay (AID 530; active = well fitted curve in either direction with a large enough effect, not every such curve was filed as active;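 note: kinase came from lysate of stimulated human HepG2 cells; signal reports phosphorylation of biotinylated GST-cJun 1-79 at Ser73 with 10 µM ATP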); conditions: JNK3 lysate, c-Jun phosphorylation; series mostly up to 57.1 µM
# Method in brief: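 Kinase buffer: 20 mM Tris-HCl pH 7.6, 10 mM MgCl2, 1 mM DTT, 0.1 mM Na3VO4, 0.01% Tween-20; ATP 10 uM. Substrate biotin-GST-cJun(1-79), enzyme from activated HepG2 lysates. Detection by Ser73 phospho-antibody AlphaScreen.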
# [8] = target: 3',5'-cyclic-AMP phosphodiesterase 4B (Homo sapiens) (UniProt Q07343); experiment: qHTS Assay for Inhibitors of PDE-IV (AID 607; active = well fitted activation curve with a large enough effect in the main read-out, with a control signal flat, not every such curve was filed as active); conditions: HEK293 ACTOne CNG channel cells, membrane potential fluorescence; series mostly up to 22.9 µM
# Sequence of 3',5'-cyclic-AMP phosphodiesterase 4B (Homo sapiens) (Q07343 whole entry, looked up): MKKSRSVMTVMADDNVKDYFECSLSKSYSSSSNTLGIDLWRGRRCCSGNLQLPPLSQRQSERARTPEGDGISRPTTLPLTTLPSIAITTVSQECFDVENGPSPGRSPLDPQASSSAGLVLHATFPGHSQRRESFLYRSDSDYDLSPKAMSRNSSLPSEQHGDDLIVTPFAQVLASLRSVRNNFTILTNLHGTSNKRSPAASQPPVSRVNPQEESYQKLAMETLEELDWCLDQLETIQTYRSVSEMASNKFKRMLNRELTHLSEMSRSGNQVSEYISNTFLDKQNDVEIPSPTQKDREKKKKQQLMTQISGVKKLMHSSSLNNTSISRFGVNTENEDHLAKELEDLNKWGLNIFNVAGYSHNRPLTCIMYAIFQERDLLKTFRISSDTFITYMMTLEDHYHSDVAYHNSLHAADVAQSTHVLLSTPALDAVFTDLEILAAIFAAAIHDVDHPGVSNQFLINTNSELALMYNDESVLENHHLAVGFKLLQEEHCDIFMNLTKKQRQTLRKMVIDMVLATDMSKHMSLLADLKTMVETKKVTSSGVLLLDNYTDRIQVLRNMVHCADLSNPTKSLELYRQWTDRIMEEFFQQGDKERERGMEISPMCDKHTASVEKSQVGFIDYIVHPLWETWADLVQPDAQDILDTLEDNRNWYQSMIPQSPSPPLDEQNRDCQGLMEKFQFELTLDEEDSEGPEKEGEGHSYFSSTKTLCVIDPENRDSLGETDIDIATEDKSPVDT
# Method in brief: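 Cell-based read-out of cAMP via a modified cyclic nucleotide-gated channel and membrane potential dye (535/590 nm) in HEK293 cells expressing PDE4 endogenously. Compounds tested up to 22.9 uM final; 100 uM RO 20-1724 reference.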
# [9] = target: Guanine nucleotide-binding protein G(i) subunit alpha-1 (Homo sapiens) (UniProt P63096); experiment: qHTS Assay for Inhibitors of RGS12 GoLoco Motif Activity (Green Fluorophore) (AID 879); conditions: Galphai1/FITC-RGS12 GoLoco peptide, fluorescence polarization; series mostly up to 57.1 µM;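 note: negative values mean loss of peptide binding seen as reduced polarization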
# Method in brief: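 A drop in FITC polarization marked displacement of the FITC-tagged RGS12 GoLoco peptide (10 nM) from Gαi1 (50 nM). Compounds were incubated 10 min at room temperature in Tris pH 7.5 buffer containing 150 mM NaCl, 0.1 mM GDP and 0.05% NP40; unlabeled peptide titration served as control.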
# [10] = target: Cytochrome P450 2C9 (Homo sapiens) (UniProt P11712); experiment: qHTS Assay for Inhibitors and Substrates of Cytochrome P450 2C9 (AID 883); conditions: recombinant CYP2C9, luciferin-H luminescence, 60 min; series mostly up to 57.1 µM; note: nearly all actives have a fitted effect of over 60% in size
# Sequence of Cytochrome P450 2C9 (Homo sapiens) (P11712 whole entry, looked up): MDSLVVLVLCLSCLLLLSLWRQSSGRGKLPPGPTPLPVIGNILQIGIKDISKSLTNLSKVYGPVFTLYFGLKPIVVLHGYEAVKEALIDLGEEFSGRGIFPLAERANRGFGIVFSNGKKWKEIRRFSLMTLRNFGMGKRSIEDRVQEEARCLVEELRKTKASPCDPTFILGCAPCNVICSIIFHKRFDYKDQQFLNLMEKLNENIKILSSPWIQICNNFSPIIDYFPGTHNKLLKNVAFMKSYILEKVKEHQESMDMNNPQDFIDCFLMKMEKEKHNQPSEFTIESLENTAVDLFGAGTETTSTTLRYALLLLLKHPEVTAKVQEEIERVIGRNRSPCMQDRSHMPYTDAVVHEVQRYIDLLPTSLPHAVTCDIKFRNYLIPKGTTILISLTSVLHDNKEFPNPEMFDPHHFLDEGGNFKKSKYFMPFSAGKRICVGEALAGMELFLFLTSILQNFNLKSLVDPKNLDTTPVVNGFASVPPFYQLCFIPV
# Method in brief: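 Inhibition of CYP2C9 is scored as loss of luminescence, with 57uM sulphaphenazole defining 100% inhibition. Substrate Luciferin-H is used at 100uM, equal to its KM; enzyme at 10nM in 25mM KPO4, 60 min at 37C with NADPH regeneration.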
# [11] = target: Cytochrome P450 2D6 (Homo sapiens) (UniProt P10635); experiment: qHTS Assay for Inhibitors and Substrates of Cytochrome P450 2D6 (AID 891); conditions: recombinant CYP2D6, luciferin-ME EGE luminescence; series mostly up to 57.1 µM;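 note: luciferin methyl ether substrate demethylated by CYP2D6 with NADPH regeneration; nearly all actives have a fitted effect of over 60% in size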
# Sequence of Cytochrome P450 2D6 (Homo sapiens) (P10635 whole entry, looked up): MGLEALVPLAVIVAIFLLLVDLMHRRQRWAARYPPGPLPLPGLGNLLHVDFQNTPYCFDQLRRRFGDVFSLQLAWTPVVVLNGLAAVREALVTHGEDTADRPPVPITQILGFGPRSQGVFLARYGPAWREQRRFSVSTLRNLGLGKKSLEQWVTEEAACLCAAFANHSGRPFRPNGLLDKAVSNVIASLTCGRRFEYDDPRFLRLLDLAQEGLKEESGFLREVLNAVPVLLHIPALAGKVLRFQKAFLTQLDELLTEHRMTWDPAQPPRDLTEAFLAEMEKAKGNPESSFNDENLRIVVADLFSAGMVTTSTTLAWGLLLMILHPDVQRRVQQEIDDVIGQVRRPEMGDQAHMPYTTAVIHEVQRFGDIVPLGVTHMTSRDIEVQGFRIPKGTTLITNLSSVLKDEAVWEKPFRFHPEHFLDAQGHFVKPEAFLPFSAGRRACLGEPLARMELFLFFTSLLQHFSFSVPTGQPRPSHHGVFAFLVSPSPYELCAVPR
# Method in brief: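 Luminescent read-out of luciferin formed by 5 nM human CYP2D6 demethylating 30 uM Luciferin-ME EGE (Km level) over 60 min at room temperature after NADPH regeneration addition. Data normalized to full inhibition by 1.43 uM quinidine.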
# [12] = target: Cytochrome P450 2C19 (Homo sapiens) (UniProt P33261); experiment: qHTS Assay for Inhibitors and Substrates of Cytochrome P450 2C19 (AID 899); conditions: recombinant CYP2C19, luciferin-H EGE luminescence; series mostly up to 57.1 µM; note: nearly all actives have a fitted effect of over 60% in size
# Method in brief: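 5nM enzyme + 10uM Luciferin-H EGE (=KM), 50mM KPO4; cpd pin-transferred, 10 min 37C; NADPH regen, 60 min 37C; stopped w/ luciferin detection reagent, 20 min; luminescence. Normalized to 57uM ketoconazole (AC100).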
# [13] = Confirmation and Secondary Assay for Modulators of Hemoglobin Beta Chain Splicing at IVS2 654 locus (AID 910); conditions: HeLa EGFP-654 splicing reporter, GFP fluorescence, 48 h; series mostly up to 46.1 µM;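 note: HeLa cells stably carrying EGFP split by mutant beta-globin IVS2-654 intron; per-well total GFP intensity by laser scanning cytometry after 2-day treatment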
# Method in brief: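 Readout: per-well total peak green fluorescence (488 nm ex, 500–520 nm em) from objects 5–250 µm, reflecting correct splicing of an EGFP-654 reporter. Compounds were applied for 2 days at 37 °C to overnight-plated HeLa EGFP-654 cells; controls were DMSO and 500 nM IVS2-654 PNA.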
# [14] = qHTS Assay for Identification of Small Molecule Agonists for Thrombopoietin (TPO) Signaling Pathway (AID 917); conditions: TPO signaling pathway reporter cells, agonist qHTS, stimulated with TPO at its EC50; series mostly up to 38.5 µM
# Method in brief: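 Luciferase reporter (Glycoprotein IIb promoter) in IL-3-deprived Ba/F3 cells carrying human TPO receptor; compounds co-added with 26 pM TPO, incubated 24 h, 37 C. Steadylite luminescence measured after 10 min.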
# [15] = Confirmation and Secondary Assay for Modulators of Hemoglobin Beta Chain Splicing at IVS2 705 locus (AID 930); conditions: HeLa EGFP-705 splicing reporter, GFP fluorescence, 48 h; series mostly up to 46.1 µM;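 note: HeLa cells stably expressing the EGFP-705 splicing reporter; GFP fluorescence per well restored by corrected splicing of the IVS2-705 intron in EGFP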
# Method in brief: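 Stable HeLa line with EGFP disrupted by mutant beta-globin intron 2 (705). Overnight attachment, then 2 days of compound at 37C, 5% CO2. Signal: peak GFP intensity summed over objects 5-250 µm.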
# [16] = target: Muscarinic acetylcholine receptor M1 (Rattus norvegicus) (UniProt P08482); experiment: qHTS Assay for Antagonists of Acetylcholine Muscarinic M1 Receptor: Kinetic Measurement of Intracellular Calcium Response (AID 943); conditions: M1-expressing cells, kinetic intracellular calcium fluorescence; series mostly up to 35.3 µM;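 note: Fluo-4 calcium signal as peak divided by basal fluorescence over 4 min; nearly all actives have a fitted effect of over 75% in size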
# Sequence of Muscarinic acetylcholine receptor M1 (Rattus norvegicus) (P08482 whole entry, looked up): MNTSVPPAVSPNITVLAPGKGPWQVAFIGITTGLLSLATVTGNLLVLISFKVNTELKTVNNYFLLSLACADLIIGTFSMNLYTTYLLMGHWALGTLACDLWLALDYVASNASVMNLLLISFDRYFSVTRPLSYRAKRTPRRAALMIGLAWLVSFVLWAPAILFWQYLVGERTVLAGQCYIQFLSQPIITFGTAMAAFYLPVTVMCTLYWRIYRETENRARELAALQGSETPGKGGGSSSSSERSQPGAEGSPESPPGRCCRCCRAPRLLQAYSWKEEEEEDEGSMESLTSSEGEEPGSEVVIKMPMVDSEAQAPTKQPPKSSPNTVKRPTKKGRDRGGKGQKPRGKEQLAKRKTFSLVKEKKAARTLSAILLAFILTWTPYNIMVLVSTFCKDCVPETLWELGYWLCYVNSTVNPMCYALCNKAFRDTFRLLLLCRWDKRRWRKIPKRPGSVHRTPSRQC
# Method in brief: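 Quantitative HTS in CHO-M1 (rat receptor) cells: 10 min compound exposure ahead of 100 nM carbachol, Fluo-4 fluorescence followed 4 min, value expressed as peak-to-basal ratio.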
# [17] = target: Muscarinic acetylcholine receptor M1 (Rattus norvegicus) (UniProt P08482); experiment: qHTS Assay for Antagonists of Acetylcholine Muscarinic M1 Receptor: Measurement of IP-One Response (AID 944); conditions: CHO-M1 cells, IP-One HTRF, antagonist mode; series mostly up to 46.1 µM; note: nearly all actives have a fitted effect of over 75% in size
# Method in brief: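 Antagonism was measured as loss of carbachol-driven (EC80) IP1 accumulation in CHO cells carrying rat M1, using a homogeneous IP-One TR-FRET kit read at 620 and 665 nm.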
# [18] = target: Pyruvate kinase (Leishmania mexicana) (UniProt Q27686); experiment: qHTS Validation Assay for Inhibitors of Leishmania Mexicana Pyruvate Kinase (AID 945); conditions: purified L. mexicana pyruvate kinase, enzyme activity, E451W mutant enzyme; series mostly up to 57.5 µM
# Method in brief: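 Mutant LmPYK (E451W), 0.2 nM, plus 0.5 mM PEP and 0.1 mM ADP in 50 mM imidazole pH 7.2 containing 0.01% Tween 20 and 0.05% BSA. Incubated 1 h at room temperature; luminescence via PKLight, normalized to DMSO.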
# [19] = target: Pyruvate kinase PKM (Homo sapiens) (UniProt P14618); experiment: qHTS Assay for Activators of Human Muscle Pyruvate Kinase (AID 954; active = well fitted curve in the direction sought with a large enough effect, not every such curve was filed as active); conditions: purified human muscle pyruvate kinase, luciferase-coupled luminescence, 1 h; series mostly up to 57.5 µM
# Sequence of Pyruvate kinase PKM (Homo sapiens) (P14618 whole entry, looked up): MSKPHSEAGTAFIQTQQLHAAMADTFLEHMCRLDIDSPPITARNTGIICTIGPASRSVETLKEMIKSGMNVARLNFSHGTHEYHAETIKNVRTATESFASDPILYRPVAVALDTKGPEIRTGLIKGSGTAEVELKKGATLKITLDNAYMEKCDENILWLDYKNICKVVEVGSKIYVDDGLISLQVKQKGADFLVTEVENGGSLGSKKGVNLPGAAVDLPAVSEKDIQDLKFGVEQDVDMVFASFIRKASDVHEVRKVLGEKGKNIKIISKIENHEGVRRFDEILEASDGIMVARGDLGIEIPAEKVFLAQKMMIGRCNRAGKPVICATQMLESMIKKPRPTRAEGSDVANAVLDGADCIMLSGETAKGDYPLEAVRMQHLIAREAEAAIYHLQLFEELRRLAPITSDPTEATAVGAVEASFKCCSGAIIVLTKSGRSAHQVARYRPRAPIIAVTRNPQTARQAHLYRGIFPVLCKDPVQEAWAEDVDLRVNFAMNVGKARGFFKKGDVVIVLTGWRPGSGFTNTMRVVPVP
# Method in brief: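 ATP production by PKM2 detected via luciferase luminescence after 1 h room-temperature reaction (0.1 nM enzyme, PEP at Km 0.5 mM, ADP 0.1 mM, pH 7.2 imidazole buffer). Inhibition scaled to no-enzyme control; activation referenced to 0.3 nM enzyme wells.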
# [20] = target: Alpha-galactosidase A (Homo sapiens) (UniProt P06280); experiment: Counterscreen for Glucocerebrosidase Inhibitors: qHTS Assay for Human alpha-Galactosidase at pH 4.5 (AID 992); conditions: purified enzyme, fluorogenic substrate; series mostly up to 76.9 µM
# Sequence of Alpha-galactosidase A (Homo sapiens) (P06280 whole entry, looked up): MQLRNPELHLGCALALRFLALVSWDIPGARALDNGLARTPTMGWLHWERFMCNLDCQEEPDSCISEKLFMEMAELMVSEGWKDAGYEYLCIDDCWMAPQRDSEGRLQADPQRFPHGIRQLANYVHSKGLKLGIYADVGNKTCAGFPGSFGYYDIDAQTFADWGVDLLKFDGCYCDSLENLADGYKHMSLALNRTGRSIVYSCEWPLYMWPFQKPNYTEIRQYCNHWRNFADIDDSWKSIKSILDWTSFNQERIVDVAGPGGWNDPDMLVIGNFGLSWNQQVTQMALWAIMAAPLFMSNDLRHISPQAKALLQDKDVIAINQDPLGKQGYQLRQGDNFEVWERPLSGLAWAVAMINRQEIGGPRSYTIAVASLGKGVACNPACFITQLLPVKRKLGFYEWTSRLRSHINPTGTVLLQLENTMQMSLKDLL
# Method in brief: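 Fluorogenic 1536-well qHTS at pH 4.5 (citrate, Tween-20): 2 nM enzyme, 80 uM 4-MU-alpha-galactoside, 20 min room temperature, NaOH/glycine stop. Titration 0.7 nM to 77 uM, data normalized to no-enzyme and full-activity controls, Hill-fitted AC50.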
# [21] = target: alpha-glucosidase (Oryza sativa, rice) (UniProt Q653V4); experiment: Counterscreen for Glucocerebrosidase Inhibitors: qHTS Assay for Rice alpha-Glucosidase at pH 5.0 (AID 997); conditions: rice alpha-glucosidase enzyme activity; series mostly up to 76.9 µM
# Method in brief: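 Endpoint fluorogenic assay at pH 5.0: compounds (0.7 nM to 77 uM) titrated against 4 nM rice enzyme and 400 uM 4-MU-alpha-glucoside for 20 min at room temperature; NaOH/glycine stop, read ex 365/em 440 nm, Hill-fitted AC50.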
# [22] = qHTS Assay for Lipid Storage Modulators (AID 1519; calls by dose curve); conditions: Drosophila S3 cells, BODIPY lipid droplet/cell ratio, laser cytometry, cells loaded with oleic acid
# Method in brief: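 Cells seeded at 5,000 per well were treated with compounds over a concentration series and loaded with oleic acid (400 uM, as added). Lipid droplet fluorescence (488 nm excitation, 500-530 nm channel) was read by laser-scanning cytometry and normalized to 20 uM Triacsin C.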
# [23] = target: DNA dC->dU-editing enzyme APOBEC-3G (Homo sapiens) (UniProt Q9HC16); experiment: qHTS for inhibitors of Vif-A3G interactions: Validation (AID 588379); conditions: Vif-A3G protein interaction assay; series mostly up to 46.1 µM
# Sequence of DNA dC->dU-editing enzyme APOBEC-3G (Homo sapiens) (Q9HC16 whole entry, looked up): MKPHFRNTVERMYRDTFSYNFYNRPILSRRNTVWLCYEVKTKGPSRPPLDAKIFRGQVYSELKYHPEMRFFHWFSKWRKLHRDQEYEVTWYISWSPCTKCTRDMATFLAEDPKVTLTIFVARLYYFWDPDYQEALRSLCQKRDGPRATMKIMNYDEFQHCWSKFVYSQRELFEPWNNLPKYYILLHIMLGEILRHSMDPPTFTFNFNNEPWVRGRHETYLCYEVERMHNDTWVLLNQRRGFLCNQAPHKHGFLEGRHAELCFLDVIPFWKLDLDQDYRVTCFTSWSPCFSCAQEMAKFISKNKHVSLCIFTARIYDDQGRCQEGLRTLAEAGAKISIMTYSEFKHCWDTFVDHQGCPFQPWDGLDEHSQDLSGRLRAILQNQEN
# Method in brief: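 Yellow fluorescence (Ex 488, Em 500-530) of Vif-coexpressing HeLa A3G-eYFP cells, scanned by Acumen cytometer, reports blocked A3G degradation. Cells plated at 700/well overnight at 37 deg C before compound addition, then a further overnight compound incubation at 37 deg C.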
# [24] = tested on: Zika virus NS2B-NS3 protease; experiment: Primary screen GU AMC qHTS for Zika virus inhibitors (AID 1347154); conditions: Zika NS2B-NS3 unlinked protease, AMC fluorogenic substrate; series mostly up to 54.1 µM; note: nearly all actives have a fitted effect of over 70% in size
# Method in brief: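 Fluorogenic AMC-substrate cleavage by noncovalent NS2B-NS3 protease complex (25 nM, pH 8.0 Tris buffer with Tween 20) followed for 15 minutes at room temperature (~20% conversion). Percent inhibition from ex340/em450 signal change, fitted by 4-parameter Hill equation.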
# [25] = Primary qHTS for small molecule stabilizers of the endoplasmic reticulum resident proteome: Secreted ER Calcium Modulated Protein (SERCaMP) assay (AID 1508630); conditions: SH-SY5Y GLuc-SERCaMP (Gaussia luciferase released on ER calcium loss) secretion, thapsigargin, luminescence; series mostly up to 38.4 µM
# Method in brief: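 The SH-SY5Y reporter protocol was run at 3 concentrations up to 38.3 uM (primary) or 11 concentrations (follow-up): 16 h compound, 100 nM thapsigargin for 4 h, then extracellular luciferase luminescence.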
compound,measurement,setting,value
O=C(O)[C@H]1CCCNC1,"activity change, negative = inhibition",[1],5.2% (inactive)
same,Potency,[2],inactive
same,"activity change, negative = inhibition",[3],2.68% (inactive)
same,"activity, negative = inhibition",[4],-8.68% (inactive)
same,Potency,[5],> 46 µM (inactive)
same,Potency,[6],> 46 µM (inactive)
same,Potency,[7],inactive
same,Potency,[8],inactive
same,outcome,[9],inactive
same,Potency,[10],inactive
same,Potency,[11],inactive
same,Potency,[12],inactive
same,outcome,[13],inactive
same,Potency,[14],inactive
same,outcome,[15],inactive
same,Potency,[16],inactive
same,Potency,[17],inactive
same,Potency,[18],inactive
same,outcome,[19],inactive
same,outcome,[20],inactive
same,outcome,[21],inactive
same,"activity change, negative = inhibition",[22]; at 57.5 µM (top of the series),-2.39% (inactive)
same,max response,[22]; measured here: cell count channel max response,-0.0867%
same,max response,[22]; measured here: lipid channel max response,-1.72%
same,Potency,[23],inactive
same,Potency,[24],inactive
same,Potency,[25],inactive

# Reference: PubChem BioAssay (NCATS)
